For 25 molecules, activation and Potency results are on record in PubChem BioAssay (NCATS).

Results filed as inconclusive are left out. A number with no mark means an inactive call. Active and inactive are the calls of the source. Calls come from the whole dose curve; as a rule, active = well fitted curve in the direction sought with a large enough effect; inconclusive = small, poorly fitted or top-dose-only effect, or another doubt; inactive = no such curve, though single readings can be large; an effect the other way counts as inactive or inconclusive.

Assay [1] addresses Cellular tumor antigen p53 (Homo sapiens) (UniProt P04637). As to the kind of experiment: Primary qHTS for small molecule compounds that upregulate eGFP-tagged delta133p53alpha (in N-terminal) cells. (AID 2060322).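 For activation: cells pre-induced with doxycycline then dosed without doxycycline; series mostly up to about 56 µM; 0% = DMSO vehicle and 100% = reference activator.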 Note: nearly all actives have a fitted effect of over 75% in size. Note: potency is the fitted concentration of half-maximal effect. The note with it: NCI-H358 eGFP-delta133p53alpha fluorescence, 24 h; activation: hits give high values. In outline:
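NCI-H358 cells pre-induced 24 h with 10 ng/ml doxycycline for eGFP-delta133p53alpha, plated dox-free and exposed 24 h at 37C to titrated compounds. Fixed, Hoechst-stained; gated GFP peak intensity by laser scanning cytometry, normalized to DMSO (0%) and 57.5 uM 5-azacytidine (100%).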
On the technique in general: Quantitative high-throughput screening tests each substance at several concentrations.

The target of assay [2] is Aldehyde dehydrogenase, mitochondrial (Homo sapiens) (UniProt P05091). As to the kind of experiment: qHTS for Inhibitors of the Aldehyde Dehydrogenase Family (ALDH2) Primary screen (AID 2061308).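 Note: plate controls were vehicle for no effect and reference inhibitor for full effect; nearly all actives have a fitted effect of over 55% in size.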
Assay [3] deals with Retinaldehyde dehydrogenase 3 (Homo sapiens) (UniProt P47895). The experiment in a line: qHTS for Inhibitors of the Aldehyde Dehydrogenase Family (ALDH1A3) Primary screen (AID 2061315). Note: potency is the fitted concentration of half-maximal effect.

Sequence of Cellular tumor antigen p53 (Homo sapiens) (P04637 whole entry, looked up): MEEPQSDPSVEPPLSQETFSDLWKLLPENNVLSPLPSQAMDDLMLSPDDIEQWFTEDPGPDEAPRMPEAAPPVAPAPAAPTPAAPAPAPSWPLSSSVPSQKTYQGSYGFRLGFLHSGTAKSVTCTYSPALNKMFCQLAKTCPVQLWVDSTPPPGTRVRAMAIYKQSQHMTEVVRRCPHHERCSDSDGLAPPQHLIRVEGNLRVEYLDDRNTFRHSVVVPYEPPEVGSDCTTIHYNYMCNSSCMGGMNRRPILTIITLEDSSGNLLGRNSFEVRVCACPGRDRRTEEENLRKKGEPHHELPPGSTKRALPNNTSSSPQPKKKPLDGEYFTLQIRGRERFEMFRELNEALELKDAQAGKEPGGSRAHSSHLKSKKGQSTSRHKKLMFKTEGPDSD

In the case of `OCCc1ccc(O[C@@H]2O[C@H](CO)[C@@H](O)[C@H](O)[C@H]2O)cc1`, in assay [1], the activation was -7.14%. Moreover, the Potency entry in assay [2] and in assay [3] was “inactive” each time.

`O=S(=O)(c1ccccc1)N(CC(F)(F)F)c1ccc(C(O)(C(F)(F)F)C(F)(F)F)cc1`: the activation in assay [1] is -3.67%. The Potency result in assay [2] and in assay [3] was “inactive” in each case.

In the case of `CCNC1(C(N)=O)CN(c2nc(C)nc3c(-c4ccc(Cl)cc4)c(-c4ccccc4Cl)nn23)C1`, the activation in assay [1] is -0.333%. Also, the Potency result in assay [2] and in assay [3] was “inactive” throughout.

As to `CC(O)C1CCC2C3CCC4CC(OC5OC(C(=O)O)C(O)C(O)C5O)CCC4(C)C3CCC12C` (stereo not given), the activation in assay [1] was -17%. Further, the Potency result in assay [2] and in assay [3] was “inactive” in each case.

On to `CCN(CC)CCCCCCNc1cc(OC)cc2c(C)ccnc12`, for which, in assay [1], the activation is -2.86%. For the same molecule, the Potency entry in assay [2] is “inactive”. In addition, the Potency in assay [3] is 2.51 µM (active).

As for `COc1ccc(C2OCC3C(c4cc(OC)c5c(c4)OCO5)OCC23)cc1OC` (stereo not given), the activation in assay [1] is -8.4%. For the same molecule, the Potency result in assay [2] and in assay [3] was “inactive” in each case.

`CC(CCC1C(C(=O)O)=CC(=O)CC1(C)C)O[C@@H]1O[C@H](CO)[C@@H](O)[C@H](O)[C@H]1O` (stereo not given in full): in assay [1], the activation was -11.5%. Moreover, the Potency entry in assay [2] and in assay [3] was “inactive” throughout.

Consider `c1nc(NC2CCCCCC2)c2cc(CNC[C@H]3CCCO3)sc2n1`, for which the activation in assay [1] was -0.893%. Also, the Potency entry in assay [2] and in assay [3] was “inactive” in each case.

Consider `CC(C)CC(=O)O[C@@H]1OC=C(CO[C@@H]2O[C@H](CO)[C@@H](O)[C@H](O)[C@H]2O)[C@H]2[C@@H]3O[C@H]3[C@@](O)(CO)[C@@H]12`, for which, in assay [1], the activation is -3.05%. For the same molecule, the Potency entry in assay [2] and in assay [3] was “inactive” each time.

As for `Cc1cnc(NC(=O)Nc2cc(Br)c(C)cc2OCC2CNCCO2)cn1` (stereo not given), the activation in assay [1] was 11.6%. Moreover, the Potency result in assay [2] and in assay [3] was “inactive” each time.

Take `CC[C@H](C)/C=C(C)/C=C/C1=CC2=C(Cl)C(=O)[C@](C)(O)[C@H](OC(C)=O)[C@H]2CO1`: the Potency in assay [1] is 14.8 µM (active). Besides, the Potency entry in assay [2] and in assay [3] was “inactive” in each case.

On to `COc1cc(F)c(C(C)C)cc1-c1ccc(C(F)(F)F)cc1CN1C(=O)OC(c2cc(C(F)(F)F)cc(C(F)(F)F)c2)C1C` (stereo not given), for which the activation in assay [1] is -6.68%. Besides, the Potency entry in assay [2] and in assay [3] was “inactive” in each case.

`C=C1CCC2C(C)(C)CCCC2(C)C1CC/C(C)=C\CO` (stereo not given): the activation in assay [1] was -12.5%. The Potency entry in assay [2] and in assay [3] was “inactive” throughout.

On to `C/C=C(\C)C(=O)OC[C@H]1O[C@@H](O[C@H]2[C@@H](O[C@H]3O[C@H](COC(=O)/C(C)=C/C)[C@@H](O)[C@H](O)[C@H]3O[C@@H]3O[C@H](CO)[C@@H](O)[C@H](OC(=O)/C(C)=C/C)[C@H]3O)O[C@H](COC(=O)/C(C)=C/C)[C@@H](O)[C@@H]2O)[C@H](O)[C@@H](O)[C@@H]1O`, for which the activation in assay [1] is -25.2%. Moreover, the Potency entry in assay [2] and in assay [3] was “inactive” each time.

For `CC(=O)c1ccc(O[C@@H]2O[C@H](CO[C@@H]3OC[C@@H](O)[C@H](O)[C@H]3O)[C@@H](O)[C@H](O)[C@H]2O)cc1`, in assay [1], the activation was -12.2%. Besides, the Potency result in assay [2] and in assay [3] was “inactive” each time.

For the molecule `COc1cc2ncnc(Nc3ccc(F)c(Cl)c3)c2cc1O`, the activation in assay [1] was 25.7%. Also, the Potency result in assay [2] and in assay [3] was “inactive” throughout.

Take `CC1=C(CO)C2(C)CCCC(C)(C)C2C(O)C1O` (stereo not given): the activation in assay [1] is 11.6%. In addition, the Potency entry in assay [2] and in assay [3] was “inactive” in each case.

For `CC1=CCC2C(C)(CO)CCCC2(C)C1CC12OC1C(O)C(CO)=CC2O` (stereo not given), the activation in assay [1] is 12.2%. The Potency result in assay [2] and in assay [3] was “inactive” each time.

Regarding `C[C@H]1[C@H](C)CC[C@]2(C(=O)O)CC[C@]3(C(=O)O)C(=CCC4[C@@]5(C)CC[C@H](O[C@@H]6O[C@H](C)[C@@H](O)[C@H](O)[C@H]6O)C(C)(C)C5CC[C@]43C)[C@H]12` (stereo not given in full), the activation in assay [1] is -5.36%. For the same molecule, the Potency result in assay [2] and in assay [3] was “inactive” each time.

`CN1c2ccccc2C(=O)N2CCC3c4ccccc4NC3C21` (stereo not given): the Potency in assay [1] was 1.66 µM (active). The Potency entry in assay [2] and in assay [3] was “inactive” throughout.

For the molecule `CC1(C)CC[C@]2(C(=O)O[C@@H]3O[C@H](CO)[C@@H](O)[C@H](O)[C@H]3O)CC[C@]3(C)C(=CCC4[C@@]5(C)CC[C@H](OC6OC(C(=O)O)C(OC7OC(CO)C(O)C(O)C7O)C(O)C6O)C(C)(C)C5CC[C@]43C)C2C1` (stereo not given in full), in assay [1], the activation is -16.8%. For the same molecule, the Potency entry in assay [2] and in assay [3] was “inactive” each time.

On to `CCOC(=O)C1=Cc2ccc(C(F)(F)C(F)(F)F)cc2N=C(N)C1`, for which the activation in assay [1] is -1.79%. For the same molecule, the Potency result in assay [2] and in assay [3] was “inactive” each time.

For `COC(=O)C1=CO[C@@H](O[C@@H]2O[C@H](CO)[C@@H](O)[C@H](O)[C@H]2O)[C@@H]2[C@@](C)(O)[C@@H](OC(=O)/C=C/c3ccc(O)cc3)C[C@]12O`, in assay [1], the activation is -0.763%. Also, the Potency result in assay [2] and in assay [3] was “inactive” each time.

`C=C[C@H]1[C@H](O[C@@H]2O[C@H](CO)[C@@H](O)[C@H](O)[C@H]2O)OC=C2C(=O)N3Cc4c([nH]c5ccccc5c4=O)[C@@H]3C[C@H]21`: the activation in assay [1] was 0.893%. The Potency entry in assay [2] and in assay [3] was “inactive” each time.

Consider `C/C(=C\CO)CC/C=C(\C)C(=O)O[C@@H]1O[C@H](CO)[C@@H](O)[C@H](O)[C@H]1O`, for which the activation in assay [1] was -19.6%. The Potency entry in assay [2] and in assay [3] was “inactive” throughout.
